Data: PubChem BioAssay (NCI)
Compounds without any hit were thinned out: in the full panel of roughly 79,000, 15% have a hit. Calls of active or inactive are those of the source. Rule as the data show it: active = growth inhibition above about 70%; inactive = the rest.

Columns and labels:
[1] = NCI Yeast Anticancer Drug Screen. Data for the mec2-1 strain (AID 157); conditions: S. cerevisiae mec2-1 strain, stronger effect = higher value
Method in brief: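 Mutant yeast (mec2-1) grown with compound; growth inhibition relative to vehicle control reported.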

[2] = NCI Yeast Anticancer Drug Screen. Data for the rad14 strain (AID 159);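 also: 0% = growth of vehicle-treated control cultures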; conditions: S. cerevisiae rad14 strain growth inhibition, stronger effect = higher value
Method in brief: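 Inhibition of growth is reported for a repair-deficient yeast mutant following compound treatment, calculated relative to cultures that received vehicle.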

[3] = NCI Yeast Anticancer Drug Screen. Data for the sgs1 mgt1 strain (AID 161);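 also: 0% = growth of cultures given vehicle only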; conditions: S. cerevisiae sgs1 mgt1 strain, stronger effect = higher value
Method in brief: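 Compounds are added to genetically altered yeast, and growth is compared with cultures given vehicle alone to give percent inhibition.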

[4] = NCI Yeast Anticancer Drug Screen. Data for the CLN2oe strain (AID 163);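 also: 0% = growth of vehicle-only control cultures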; conditions: S. cerevisiae CLN2oe strain, stronger effect = higher value
Method in brief: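 Compounds are applied to yeast harbouring a defined cell-cycle control change; reduced growth compared with vehicle-treated controls gives the value.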

[5] = NCI Yeast Anticancer Drug Screen. Data for the cln2 rad14 strain (AID 165);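 also: 0% = growth equal to vehicle treated cultures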; conditions: S. cerevisiae cln2 rad14 strain, stronger effect = higher value
Method in brief: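 Readout is yeast growth inhibition versus vehicle-treated controls, using a strain with cln2 and rad14 alterations exposed to compound.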

[6] = NCI Yeast Anticancer Drug Screen. Data for the bub3 strain (AID 167); conditions: S. cerevisiae bub3 mutant strain, stronger effect = higher value
Method in brief: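 Mutant yeast screening strain plus compound; vehicle-treated cultures serve as the 0% inhibition reference.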

[7] = NCI Yeast Anticancer Drug Screen. Data for the wt2 strain (AID 169); conditions: S. cerevisiae wt2 strain growth inhibition, stronger effect = higher value
Method in brief: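 Against vehicle-treated controls, the growth of yeast exposed to each compound was compared, and the inhibition was recorded.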

[8] = NCI Yeast Anticancer Drug Screen. Data for the mlh1 strain (AID 171);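 also: 0% = growth of vehicle-treated control cultures of the same strain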; conditions: S. cerevisiae mlh1 strain growth inhibition, stronger effect = higher value
Method in brief: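 Measured: yeast growth. Reference: vehicle-treated controls. Organism: strain with a defined alteration affecting DNA damage repair or cell cycle control, treated with compound.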

[9] = NCI Yeast Anticancer Drug Screen. Data for the sgs1 strain (AID 173);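 also: 0% = growth of vehicle-only control cultures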; conditions: S. cerevisiae sgs1 mutant, stronger effect = higher value
Method in brief: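 Each compound was added to cultures of the altered yeast strain. Growth was recorded, and inhibition was derived by comparison with vehicle controls.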

[10] = NCI Yeast Anticancer Drug Screen. Data for the mlh1 rad18 strain (AID 175); conditions: S. cerevisiae mlh1 rad18 strain growth inhibition, stronger effect = higher value
Method in brief: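 Genetically defined yeast (DNA repair-deficient) exposed to compounds; growth inhibition determined relative to vehicle.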

[11] = NCI Yeast Anticancer Drug Screen. Data for the rad18 strain (AID 177); conditions: S. cerevisiae rad18 mutant growth inhibition, stronger effect = higher value
Method in brief: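 Vehicle-treated cultures served as the baseline for scoring compound-induced growth inhibition in DNA-repair-mutant yeast.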

[12] = NCI Yeast Anticancer Drug Screen. Data for the rad52 strain (AID 147);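 also: 0% = growth of vehicle-treated control cultures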; conditions: S. cerevisiae rad52 mutant growth inhibition, stronger effect = higher value
Method in brief: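 The repair-mutant yeast strain was incubated with compounds, then growth was read and inhibition derived relative to vehicle.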

[13] = NCI Yeast Anticancer Drug Screen. Data for the wt1 strain (AID 149);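 also: 0% = growth of vehicle-treated wt1 cultures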; conditions: S. cerevisiae wt1 strain (SPY 50644) growth inhibition, stronger effect = higher value
Method in brief: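 Each compound is tested on wt1 yeast and the loss of growth versus vehicle gives the inhibition value.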

[14] = NCI Yeast Anticancer Drug Screen. Data for the rad50EPP+ strain (AID 151);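 also: 0% = growth of vehicle-treated control cultures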; conditions: S. cerevisiae rad50 mutant strain, stronger effect = higher value
Method in brief: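 Vehicle-normalised growth inhibition; rad50EPP+ yeast strain, altered in DNA damage repair, compound-treated.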

[15] = NCI Yeast Anticancer Drug Screen. Data for the mgt1 strain (AID 153); conditions: S. cerevisiae mgt1 mutant growth inhibition, stronger effect = higher value
Method in brief: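 Vehicle-normalized growth inhibition is determined in mgt1 yeast, a strain selected for a defined alteration in DNA repair or cell cycle control.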

[16] = NCI Yeast Anticancer Drug Screen. Data for the rad50 strain (AID 155);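 also: 0% = growth of vehicle-only cultures of the same strain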; conditions: S. cerevisiae rad50 strain growth inhibition, stronger effect = higher value
Method in brief: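 Vehicle-treated cultures provide the reference for the growth inhibition reported for compound-exposed, repair-deficient yeast.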

[17] = at 5.0 µM (retest, dose inferred, filed as 0.5)
[18] = at 50.0 µM (retest, dose inferred, filed as 5.0)

Measured: growth inhibition

CCC[CH2][Ge]([CH2]CCC)([CH2]CCC)[O]C(=O)C(OC)c1ccccc1 (centres undefined)
inactive: [1]; [17] 57% | [1]; at 11.0 µM 7% | [1]; at 33.0 µM 34% | [1]; [18] 57% | [2]; at 1.2 µM -2% | [2]; at 3.7 µM -7% | [2]; at 11.0 µM -10% | [2]; at 33.0 µM 26% | [3]; [17] 59% | [3]; [18] 59% | [4]; at 1.2 µM -6% | [4]; at 3.7 µM 1% | [4]; at 11.0 µM 6% | [4]; at 33.0 µM 41% | [5]; [17] 18% | [5]; [18] 18% | [5]; at 50.0 µM 66.5% | [6]; at 1.2 µM -6% | [6]; at 3.7 µM -4% | [6]; [17] 10% | [6]; at 11.0 µM 12% | [6]; at 33.0 µM 54% | [6]; [18] 10% | [7]; at 1.2 µM -3% | [7]; at 3.7 µM -4% | [7]; at 11.0 µM 0% | [7]; at 33.0 µM 48% | [8]; at 1.2 µM -4% | [8]; at 3.7 µM -5% | [8]; at 11.0 µM -1% | [8]; at 33.0 µM 60% | [9]; at 1.2 µM -1% | [9]; at 3.7 µM 1% | [9]; at 11.0 µM 11% | [10]; [17] 39% | [10]; [18] 39% | [11]; at 1.2 µM 5% | [11]; at 3.7 µM 4% | [11]; at 11.0 µM 22%
active: [1]; at 50.0 µM 75.5% | [1]; at 100.0 µM 98% | [2]; at 100.0 µM 95% | [3]; at 50.0 µM 82.8% | [4]; at 100.0 µM 98% | [6]; at 50.0 µM 76% | [6]; at 100.0 µM 97% | [7]; at 100.0 µM 98% | [8]; at 100.0 µM 98% | [9]; at 33.0 µM 71% | [9]; at 100.0 µM 94% | [10]; at 50.0 µM 78% | [11]; at 33.0 µM 80% | [11]; at 100.0 µM 98%

O=C(/C=C/c1cccc(Br)c1)c1cccs1
inactive: [12]; at 1.2 µM -32% | [12]; at 3.7 µM -12% | [13]; at 1.2 µM -15% | [13]; at 3.7 µM -5% | [13]; at 11.0 µM 61% | [14]; at 1.2 µM -9% | [14]; at 3.7 µM -5% | [14]; at 11.0 µM 29% | [15]; at 1.2 µM -1% | [15]; at 3.7 µM 13% | [16]; at 1.2 µM 6% | [16]; at 3.7 µM 10% | [16]; [17] 8% | [1]; at 1.2 µM -16% | [1]; at 3.7 µM 4% | [1]; [17] -9% | [2]; at 1.2 µM -2% | [2]; at 3.7 µM 5% | [3]; [17] 16% | [4]; at 1.2 µM 9% | [4]; at 3.7 µM 10% | [5]; [17] 11% | [5]; at 50.0 µM 46.5% | [6]; at 1.2 µM 30% | [6]; at 3.7 µM 45% | [6]; [17] 36% | [7]; at 1.2 µM -24% | [7]; at 3.7 µM -16% | [7]; at 11.0 µM 67% | [8]; at 1.2 µM 9% | [8]; at 3.7 µM 25% | [9]; at 1.2 µM -17% | [9]; at 3.7 µM 0% | [10]; [17] 21% | [11]; at 1.2 µM 4% | [11]; at 3.7 µM 26%
active: [12]; at 11.0 µM 74% | [12]; at 33.0 µM 97% | [12]; at 100.0 µM 94% | [13]; at 33.0 µM 98% | [13]; at 100.0 µM 95% | [14]; at 33.0 µM 82% | [14]; at 100.0 µM 85% | [15]; at 11.0 µM 85% | [15]; at 33.0 µM 97% | [15]; at 100.0 µM 92% | [16]; at 11.0 µM 83% | [16]; at 33.0 µM 97% | [16]; [18] 96% | [16]; at 50.0 µM 88.2% | [16]; at 100.0 µM 91% | [1]; at 11.0 µM 75% | [1]; at 33.0 µM 99% | [1]; [18] 98% | [1]; at 50.0 µM 91.5% | [1]; at 100.0 µM 96% | [2]; at 11.0 µM 81% | [2]; at 33.0 µM 96% | [2]; at 100.0 µM 92% | [3]; [18] 96% | [3]; at 50.0 µM 91.8% | [4]; at 11.0 µM 84% | [4]; at 33.0 µM 98% | [4]; at 100.0 µM 96% | [5]; [18] 97% | [6]; at 11.0 µM 94% | [6]; at 33.0 µM 98% | [6]; [18] 98% | [6]; at 50.0 µM 90.8% | [6]; at 100.0 µM 96% | [7]; at 33.0 µM 98% | [7]; at 100.0 µM 95% | [8]; at 11.0 µM 89% | [8]; at 33.0 µM 97% | [8]; at 100.0 µM 95% | [9]; at 11.0 µM 78% | [9]; at 33.0 µM 98% | [9]; at 100.0 µM 94% | [10]; [18] 95% | [10]; at 50.0 µM 87.9% | [11]; at 11.0 µM 91% | [11]; at 33.0 µM 97% | [11]; at 100.0 µM 93%

Clc1ccccc1C1OC1c1ccccc1Cl (centres undefined)
inactive: [12]; at 1.2 µM -29% | [12]; at 3.7 µM -38% | [12]; at 11.0 µM -61% | [12]; at 33.0 µM -18% | [12]; at 100.0 µM -32% | [13]; at 1.2 µM -65% | [13]; at 3.7 µM -49% | [13]; at 11.0 µM -61% | [13]; at 33.0 µM -52% | [13]; at 100.0 µM -26% | [14]; at 1.2 µM -86% | [14]; at 3.7 µM -56% | [14]; at 11.0 µM -40% | [14]; at 33.0 µM 20% | [15]; at 1.2 µM -60% | [15]; at 3.7 µM -90% | [15]; at 11.0 µM -65% | [15]; at 33.0 µM -35% | [15]; at 100.0 µM -27% | [16]; at 1.2 µM -66% | [16]; at 3.7 µM -62% | [16]; [17] 57% | [16]; at 11.0 µM -73% | [16]; at 33.0 µM -51% | [16]; at 50.0 µM 38.6% | [16]; at 100.0 µM 14% | [1]; at 1.2 µM -92% | [1]; at 3.7 µM -86% | [1]; [17] 55% | [1]; at 11.0 µM -94% | [1]; at 33.0 µM -75% | [1]; at 50.0 µM 21.9% | [1]; at 100.0 µM -37% | [2]; at 1.2 µM -46% | [2]; at 3.7 µM -46% | [2]; at 11.0 µM -50% | [2]; at 33.0 µM -43% | [2]; at 100.0 µM -9% | [3]; [17] -17% | [3]; at 50.0 µM 44.9% | [4]; at 1.2 µM -3% | [4]; at 3.7 µM 7% | [4]; at 11.0 µM -1% | [4]; at 33.0 µM -1% | [4]; at 100.0 µM 8% | [5]; [17] 37% | [5]; at 50.0 µM 13.6% | [6]; at 1.2 µM -56% | [6]; at 3.7 µM -53% | [6]; [17] 0% | [6]; at 11.0 µM -47% | [6]; at 33.0 µM -42% | [6]; at 50.0 µM 41.6% | [6]; at 100.0 µM -6% | [7]; at 1.2 µM -49% | [7]; at 3.7 µM -71% | [7]; at 11.0 µM -69% | [7]; at 33.0 µM -46% | [7]; at 100.0 µM -16% | [8]; at 1.2 µM -69% | [8]; at 3.7 µM -69% | [8]; at 11.0 µM -35% | [8]; at 33.0 µM -50% | [8]; at 100.0 µM 24% | [9]; at 1.2 µM -78% | [9]; at 3.7 µM -72% | [9]; at 11.0 µM -81% | [9]; at 33.0 µM -38% | [9]; at 100.0 µM 18% | [10]; [17] 57% | [10]; at 50.0 µM 5% | [11]; at 1.2 µM -59% | [11]; at 3.7 µM -48% | [11]; at 11.0 µM -64% | [11]; at 33.0 µM -48% | [11]; at 100.0 µM 2%
active: [14]; at 100.0 µM 70% | [16]; [18] 100% | [1]; [18] 99% | [3]; [18] 98% | [5]; [18] 99% | [6]; [18] 98% | [10]; [18] 100%
